# SMARCA2 act – increases SMARCA2 function in MMTV reporter cells. MG213 cells, MMTV-luciferase reporter, dexamethasone, overnight. activation, % at 9.1 µM. actives 1% (n = 370,000); in the data active = activation above about 7.8%
# esBAF inh – blocks esBAF chromatin remodeling in mouse ES cells; Bmi1-luciferase knock-in reporter, 24 h; 100% = twice the neutral-well signal; reporter increase, % at 12.5 µM; actives 2% (n = 350,000); in the data active = activation above about 40%; inconclusive = no clear call, values can overlap the other calls;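 note: a rise in the Bmi1 reporter signal indicates esBAF inhibition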
# FGF22 binding – shifts melting point of recombinant human FGF22; Q9HCT0; recombinant FGF22 thermal shift, SYPRO orange fluorescence; percent of sucrose octasulfate shift, DMSO zero; activity (Tm shift, normalised), % at 9.99 µM; actives 1.5% (n = 340,000); AID 651658;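 active = mean Tm shift, scaled 0 neutral to 100 positive control, at about 1.3% or above, every replicate too, limit read from the data; inconclusive = no clear call, values can overlap the other calls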
# MLL AF4-AF9 inh – MLL-AF4/AF9 protein interaction inhibition | AlphaScreen, biotin-AF4 peptide binding to FLAG-AF9 | P42568 | AID 651704 | actives 0.47% (n = 350,000) | inhibition, % at 10 µM;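 active = every replicate reaching a set inhibition limit, whatever the replicate mean, cut at about 25% in these data; inconclusive = mean inhibition reaches that limit but some replicates miss it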
# Target sequence (P42568 whole entry, looked up): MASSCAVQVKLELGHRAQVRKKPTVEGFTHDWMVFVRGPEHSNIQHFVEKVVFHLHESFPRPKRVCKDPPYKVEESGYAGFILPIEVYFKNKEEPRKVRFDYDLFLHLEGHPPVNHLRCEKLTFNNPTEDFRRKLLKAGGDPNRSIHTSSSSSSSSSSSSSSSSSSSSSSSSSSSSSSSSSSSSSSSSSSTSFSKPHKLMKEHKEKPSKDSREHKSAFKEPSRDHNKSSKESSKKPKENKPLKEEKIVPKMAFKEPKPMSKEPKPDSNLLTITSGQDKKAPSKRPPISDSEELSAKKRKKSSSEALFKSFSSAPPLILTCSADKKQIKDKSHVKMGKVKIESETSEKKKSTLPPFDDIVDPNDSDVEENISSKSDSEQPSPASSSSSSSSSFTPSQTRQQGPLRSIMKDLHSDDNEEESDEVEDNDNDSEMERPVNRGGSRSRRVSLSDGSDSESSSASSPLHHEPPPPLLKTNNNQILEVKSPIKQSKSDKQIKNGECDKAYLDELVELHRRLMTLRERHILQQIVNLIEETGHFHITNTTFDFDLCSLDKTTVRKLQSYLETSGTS
# Wnt act – activates Wnt/beta-catenin signaling in a reporter cell assay | activator, plate reader | activation, % at 9.35 µM | actives 1.2% (n = 300,000); in the data active = activation above about 30%, passing the limit was not always enough; inconclusive = no clear call, values can overlap the other calls
# MITF act – increases MITF-driven TRPM1 promoter luciferase signal | activation, % at 12.5 µM | AID 588334 | SK-MEL-5 TRPM1-promoter luciferase, 24 h; % of positive control, neutral wells = 0 | actives 0.75% (n = 300,000);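 active = mean activation of at least 80% with every replicate also reaching 80%; inconclusive = mean reaches 80% but some replicate falls short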
# SMARCA2 conf – SMARCA2 activation, confirmation screen | activation, % at 9.1 µM | MG213 cells, MMTV-luciferase with dexamethasone, luminescence, overnight; MG213 cells expressing E1A, Rb sequestered; DMSO wells 0%, reference activator 100% | actives 30% (n = 3,500) | shares compounds with SMARCA2 act | AID 652260;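 active = activation above its plate's cutoff, the mean activation of tested wells plus 3 SD, cut at about 7.9% in these data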
# VP16 Luc act – counter-screen for SMARCA2 activators: GAL4-VP16 luciferase reporter activation | shares compounds with SMARCA2 act | HEK293 GAL4-VP16 pG5luc reporter, luciferase luminescence; scaled: DMSO wells 0%, SAHA wells 100% | activation, % at 9.1 µM | actives 41% (n = 3,500);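 active = activation above the solvent-only control well mean plus 3 SD, averaged across control plates, cut at about 5.2% in these data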
# Hits are given with their value; – = inactive; ? = inconclusive; · = no result given. Hits are enriched below; roughly 4.3% of the tested compounds scored in any of these assays.
SMILES,SMARCA2 act,esBAF inh,FGF22 binding,MLL AF4-AF9 inh,Wnt act,MITF act,SMARCA2 conf,VP16 Luc act
COc1ccccc1/C=C/CN1CCN(Cc2ccc(C)o2)C(CCO)C1 (stereo not drawn),–,–,·,·,–,–,·,·
N=c1c2c(-c3ccccc3)c(-c3ccccc3)n(Cc3ccccc3)c2ncn1CCO,8.7,–,·,·,–,–,–,–
O=C(Cn1cc(/C=C\[N+](=O)[O-])c2ccccc21)Nc1ccccc1,17,–,–,–,–,–,10.0,–
COc1ccc2c3c(n(C)c2c1)[C@H](CO)N(Cc1cccc(F)c1)CC31CN(C)C1,·,·,–,–,·,·,·,·
O=C(O)c1ccc(N/N=C/c2ccnc3ccccc23)cc1,–,·,–,–,–,–,·,·
CCS(=O)(=O)c1ccc(O)c(NC(=O)COc2ccc(OC)cc2)c1,8.1,–,·,·,·,–,–,–
CCN(CC)CCNC(=O)C(Cl)=C1C(Cl)=C(Cl)C(Cl)=C1Cl,10.2,–,–,–,–,–,21.1,–
Cn1c(N)c(C(=O)Nc2ccc3ccccc3c2)sc1=S,10.3,–,·,·,·,106.8,–,12.0
CSc1ncc(-c2ccccc2)cn1,–,·,–,–,–,–,·,·
CC(C)[C@H](N)C(=O)N[C@H]1CCC2C3CC=C4C[C@@H](O)CC[C@]4(C)C3CC[C@@]21C (stereo partly drawn),19,–,–,–,–,·,44,–
C=CCN(CC#Cc1ccc(C(F)(F)F)cc1)CC=C,–,·,·,·,·,·,·,·
Brc1ccc2nc(-c3ccco3)c(Cc3ccccc3)n2c1,10,–,–,–,–,·,–,–
C=CCn1c(-c2ccccc2)c[nH]c1=S,12.7,64.5,·,·,42.5,–,–,6.0
O=C1CCC(C(=O)N2CCCCCC2)CN1Cc1cccc(C(F)(F)F)c1 (stereo not drawn),9.2,–,–,–,–,–,–,–
COc1ccc2[nH]c3c(=S)nc[nH]c3c2c1,9.7,·,–,–,–,–,–,–
COc1ccc(Br)cc1CN(C)CC(=O)NCCc1ccccc1,–,–,–,–,–,–,·,·
COc1ccc(/C=C2\OC(=O)c3c(OC)cccc32)cc1OC,8.6,48,·,·,·,125,22,14
Cc1cc(C(=O)COc2ccccc2[N+](=O)[O-])c(C)n1C1CC1,–,·,–,–,?,–,·,·
CC(C)NC(=O)N[C@@H]1C=C[C@H](CC(=O)NCc2ccc(Oc3ccccc3)cc2)O[C@@H]1CO,·,·,·,–,·,·,·,·
CCCC1=[N+](CC(=O)c2ccccc2)CCn2cccc21,–,·,·,·,·,–,·,·
COc1ccc(-c2nnc(-c3ccc(OCC(C)C)cc3)o2)cc1,–,·,·,·,–,–,·,·
Cc1ccc(SC[C@H](C)CN2CC[C@H](C)CCC2=O)cc1,–,–,–,–,–,–,·,·
O=C(CC1C(=O)CCCC1=O)c1ccccc1,8.6,·,–,–,–,–,8.1,–
Cc1nnc2c(N(C)S(=O)(=O)c3ccccc3)nc3ccccc3n12,8.2,–,–,–,–,–,9.0,–
O=C(CSc1ccsc1[N+](=O)[O-])NCc1ccccc1,11,–,–,–,–,–,–,–
SMILES,SMARCA2 act,esBAF inh,FGF22 binding,MLL AF4-AF9 inh,Wnt act,MITF act,SMARCA2 conf,VP16 Luc act
CN(C)c1ccc(/C=C2\CCCc3c2nc2ccccc2c3C(=O)O)cc1,9.6,58.8,–,–,–,–,–,5.5
CCCc1cc(C(=O)OC)c2ccccc2n1,8.3,·,·,·,·,–,–,–
COc1ccc(-c2cc(C(F)(F)F)nc(-n3cc(Cl)cn3)n2)cc1,8.5,·,·,·,–,·,–,–
O=C(NCc1ccccn1)c1nnc(Cc2ccc(Cl)cc2)o1,9.6,–,–,–,–,–,–,–
O=[N+]([O-])c1ccc(-c2nnc(CNC3CCCC3)o2)cc1,–,–,–,–,–,–,·,·
CC(=O)C(Cc1ccc(Cl)nc1)Cc1ccc(Cl)nc1,–,·,–,–,–,–,·,·
O=C(Nc1ccccc1NC(=O)NC1CCCCC1)NC1CCCCC1,–,–,·,·,–,–,·,·
CN(C)C=Nc1ncc2c3ccccc3n(CCN(C)C)c2c1C#N,–,–,·,·,·,–,·,·
C[C@@H]1CN([C@@H](C)CO)C(=O)c2cc(NS(=O)(=O)c3ccc(Cl)cc3)ccc2O[C@H]1CN(C)C,·,–,–,–,·,·,·,·
COc1cccc(-c2nc(-c3ccccc3)no2)c1,8.8,–,·,·,–,–,8.4,13.9
C[C@@H]1CN([C@@H](C)CO)C(=O)Cc2cc(N(C)C)ccc2O[C@H]1CN(C)Cc1ccccc1,·,–,–,–,·,·,·,·
CCOC(=O)/C(C#N)=C/c1c[nH]c2ccccc12,10.8,·,·,·,·,–,–,–
O=C(NCCc1ccc(F)cc1)c1coc(=O)c(Br)c1,27.1,–,–,–,–,–,–,–
CNC[C@@H]1Oc2ccc(NS(C)(=O)=O)cc2CC(=O)N([C@H](C)CO)C[C@H]1C,·,–,–,–,·,·,·,·
C[C@H]1CN([C@@H](C)CO)C(=O)Cc2cc(NS(=O)(=O)c3ccc(F)cc3)ccc2O[C@H]1CN(C)C(=O)NC1CCCCC1,·,–,–,–,·,·,·,·
C/C(=N\OC(=O)c1ccc(Cl)cc1)c1sc(-c2ccccc2)nc1C,–,·,·,·,·,–,·,·
COc1ccc(NC(=O)c2sc(SC)nc2N)cc1,11,–,–,–,·,–,–,–
COc1ccc(-n2c(C)c3c(OC)cccc(=O)c3c2C)cc1,11,–,·,·,·,–,–,–
Nc1ccc2c(c1)C(=O)c1ccccc1C2=O,12,69,–,–,40,104,9.1,9.0
O=C(Oc1ccccc1C(=O)N1CCOCC1)c1ccccc1,8.0,–,·,·,·,–,–,–
COc1ccccc1NC(=O)N1CC(=O)N2[C@H](C1)[C@H](c1ccc(-c3ccc(C)cc3)cc1)[C@@H]2CO,·,·,·,–,·,·,·,·

# Screens (PubChem)
